Screening results deposited in PubChem BioAssay by National Center for Advancing Translational Sciences (NCATS).
TDP-43 yeast inh: qHTS of TDP-43 Inhibitors. TDP-43 expressing yeast growth rescue, BacTiter-Glo, 24 h. Potency, µM (series often up to 46.1 µM), usual class: activators. actives 1.8% (n = 410,000). AID 652104, 2013; note: nearly all actives have a fitted effect of over 50% in size
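Yeast cells expressing TDP-43 under galactose induction are exposed to compounds for 24 hr at 30 deg C. BacTiter-Glo luminescence measures growth, so protective compounds score as activators.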
aSyn yeast inh: qHTS of alpha-syn Inhibitors; Yeast expressing alpha-synuclein, growth rescue, BacTiter-Glo, 24 h; Potency, µM (series often up to 46.1 µM), actives largely listed as activators; actives 0.14% (n = 370,000); note: nearly all actives have a fitted effect of over 65% in size
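Galactose-induced alpha-syn yeast (OD600=0.02, raffinose-pregrown) + pinned cpd, 24 hr, 30 deg C; growth by BacTiter-Glo luminescence. Growth restoration scores as activation.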
Abeta rescue: qHTS for compounds that reverse cellular toxicity of Amyloid beta (A-beta) peptide in yeast: Primary Screen; yeast expressing A-beta42, growth rescue, OD600, 48 h; response scale: 0% DMSO, 100% iron-clioquinol control; Potency, µM (titrated, usually from 46.1 µM), actives largely listed as activators; actives 0.063% (n = 410,000); AID 1347071, 2019; note: nearly all actives have a fitted effect of over 55% in size
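Yeast A-beta toxicity model in growth medium with pinned compounds, 48 h at 30 C; growth read as absorbance at 600 nm. Normalized to FeCl3/clioquinol equimolar mix (positive) and DMSO (negative).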
FUS suppressor: qHTS for Suppressors of FUS Proteinopathy: Primary screen using FUS-linked yeast assay | S. cerevisiae FUS-expressing, growth rescue, OD600, 24 h | Potency, µM (doses to about 76.6 µM), hits mostly activators | actives 0.24% (n = 390,000); note: nearly all actives have a fitted effect of over 55% in size
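Cultures pregrown in 2.5% raffinose medium are shifted to minimal medium containing 2% galactose to express toxic FUS. Compounds are tested at several concentrations. After 24hr at 30C, growth is quantified at 600 nm absorbance.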
Hits are given with their value; . = inactive; ? = inconclusive; / = not tested or not shown; [ ] = dose if it differs, or a comment. Only some compounds are listed: those with a hit (about 2.1% of all), similar ones and a draw of the others. Calls come from the whole dose curve; as a rule, active = well fitted curve in the direction sought with a large enough effect; inconclusive = small, poorly fitted or top-dose-only effect, or another doubt; inactive = no such curve, though single readings can be large; an effect the other way counts as inactive or inconclusive.

SMILES	TDP-43 yeast inh	aSyn yeast inh	Abeta rescue	FUS suppressor
CCCOc1ccc(C(=O)N2CCCc3ccccc32)cc1	11µM	/	.	.
Cc1ccc2ccc3ccc(C)nc3c2n1	4.5µM	.	.	.
Cc1ccc(C)c(NS(=O)(=O)c2ccc(-c3coc(C)n3)cc2)c1	12.6µM	.	.	.
Cc1cccnc1Nc1nc(-c2ccccn2)cs1	?	?	.	.
CCNC(=O)n1nccc1C(C)Oc1cccc(C(F)(F)F)c1 (stereo unspecified)	16µM	.	.	.
CC(OC(=O)Cc1coc2ccc3ccccc3c12)C(=O)NC(N)=O (stereo unspecified)	.	.	.	.
N#Cc1nc(COc2ccc(F)cc2)oc1N1CCC(Cc2ccccc2)CC1	.	.	.	.
Cc1ccc(NC(=O)c2ccccc2NC(=O)c2cccnc2)cc1	.	.	.	.
CC(C)(C)NC(=O)C(c1ccc(C(F)(F)F)cc1)n1c(=O)c(-c2cc3ccccc3[nH]2)nc2ccccc21 (stereo unspecified)	?	7.08µM	?	.
Cc1ccc(C)c(CN2C(=O)c3ccccc3S(=O)c3ccc(C(=O)NCCC4=CCCCC4)cc32)c1 (stereo unspecified)	.	/	.	.
CCN(CC(=O)Nc1ccc(NC(C)=O)cc1)C(=O)/C=C/c1cn(-c2ccccc2)nc1-c1ccc(C)cc1	.	.	.	32µM
Nc1nonc1-c1noc(-c2ccccc2Br)n1	13µM	.	.	.
Cc1ccccc1NC(=O)c1sc(Cl)nc1C	?	.	.	.
COc1cc(CCC(=O)Nc2ccc(Cl)c(C(F)(F)F)c2)cc(OC)c1OC	.	.	.	/
CCn1c(SCC(=O)N/N=C/c2ccc(C)o2)nnc1-c1ccc(C(C)(C)C)cc1	.	.	.	?
COc1ccc(S(=O)(=O)NCc2cccn2Cc2cc(C)ccc2C)cc1OC	35µM	/	.	.
COc1ccccc1[C@H]1C(c2ccc(F)cc2)=NN(c2ccccc2)[C@@H]1CO	28µM	.	.	.
Cc1cc(C)c(S(=O)(=O)N2CCN(C(=O)c3ccc4c(c3)OCO4)CC2)c(C)c1	16µM	.	.	.
COc1ccc(C=NNC(=O)NN=Cc2ccc(OC)c(OC)c2)cc1OC	.	.	.	.
Cn1c(=O)c(Cc2ccccc2)c(O)c2ccccc21	.	.	.	.
C[C@@H]1CN([C@H](C)CO)C(=O)c2cc(NC(=O)Nc3ccc(C(F)(F)F)cc3)ccc2O[C@H]1CN(C)C(=O)Nc1ccc(F)cc1	.	.	.	28.2µM
Cc1nnc(SCc2ccc(F)cc2)s1	.	.	.	.
O=c1c2c3c(sc2nc(NCCO)n1CCc1ccccc1)CCCCC3	14µM	.	.	?
Cc1cn(CC(=O)NCc2ccccc2)c(=O)[nH]c1=O	.	.	.	.
N#Cc1ncc(C(F)(F)F)cc1Sc1ccc(N)cc1	14.1µM	.	?	.
SMILES	TDP-43 yeast inh	aSyn yeast inh	Abeta rescue	FUS suppressor
O=C(O/N=C(/c1ccccc1)c1ccncc1)c1cccc(F)c1	14µM	.	.	.
CCc1cc(=O)oc2cc(OCC(=O)OC)c(Cl)cc12	11µM	.	.	.
O=[N+]([O-])c1cc(S(=O)(=O)Nc2ccccc2)ccc1Nc1ccccc1	12.6µM	.	?	.
O=C(CSc1ncnc2sc3c(c12)CCCC3)c1ccco1	10µM	.	.	.
O=[N+]([O-])c1ccc(Sc2ccncn2)c([N+](=O)[O-])c1	35µM	.	.	.
Oc1ccc(NCc2ccccc2OCc2ccc(Cl)cc2)cc1	?	/	.	.
Cc1nc(Nc2ccccc2O)c2oc3ccccc3c2n1	.	.	.	.
Cc1cccc(C)c1OCC(=O)Nc1cccc(NC(=O)c2ccco2)c1	25µM	.	.	.
Cc1ccn2c(Nc3ccc(C(C)C)cc3)c(-c3cccnc3)nc2c1	.	/	.	.
Cc1ccc(-c2nonc2NC(=O)c2ccco2)cc1	25µM	.	/	.
CCOC(=O)c1nn(-c2ccc(OCC)cc2)c2nc(CC(C)C)c(C#N)c(=O)n12	.	.	.	.
COc1ccc(C/C(N)=N/OC(=O)Cc2ccccc2)cc1	16µM	.	.	.
CC(=O)Nc1ccc(OCc2cccc([N+](=O)[O-])c2)cc1	?	.	.	.
CC(C)c1ccccc1NC(=O)CSc1nnc(COc2ccccc2)o1	?	/	.	.
COc1cc2ncc3c(-c4ccccc4)nn(-c4ccc(C)cc4)c3c2cc1OC	7.1µM	/	.	.
O=C(Cc1ccccc1)NC(=S)Nc1ccc(OC(F)F)cc1	.	.	11µM	.
O=C(COc1ccc2c(c1)CCC2)NCc1cccc(Cl)c1	20µM	.	.	.
O=S(=O)(/N=C(/NS(=O)(=O)c1ccccc1)c1ccccc1)c1ccccc1	.	.	.	.
COc1ccccc1N1CCN(CCN(C(=O)C2CCCCC2)c2ccccn2)CC1	.	.	.	.
COc1ccc(CNC(=O)C2(C)Cc3c(-c4ccc5c(c4)OCO5)ccnc3O2)cc1OC (stereo unspecified)	.	8.91µM	.	.
Cc1ccc(C)c(NC(=O)CSc2cccc3cccnc23)c1	5.6µM	.	.	.
O=C(COc1ccc(Br)cc1)Nc1ccc(CN2CCOCC2)cc1	.	.	.	/
CN(C(=O)c1ccc(NC(=O)Cc2ccc(NC(=O)C3CCCN(C(=O)C4CCCCC4)C3)cc2)cc1)C1CCCC1 (stereo unspecified)	.	.	.	?
COC(=O)c1ccccc1NC(=O)c1ccc(=O)n(Cc2cccc(C)c2)c1	32µM	.	.	.
COc1cc2c(cc1OC)CN(C(=O)c1ccc(Br)o1)CC2	16µM	.	.	.
SMILES	TDP-43 yeast inh	aSyn yeast inh	Abeta rescue	FUS suppressor
NS(=O)(=O)c1cccc(NC(=O)C2CC(=O)N(Cc3ccco3)C2)c1 (stereo unspecified)	.	.	.	.
Cc1cccc(N2CCN(C(=O)COc3ccc4c(c3)CCC4)CC2C)c1 (stereo unspecified)	35µM	.	.	?
O=C(NNC(=O)c1cc(Cl)nc2ccccc12)c1ccccc1F	.	.	.	.
C[C@H](CO)N1C[C@H](C)[C@@H](CN(C)S(=O)(=O)c2ccc(F)cc2)Oc2c(NC(=O)NC3CCCCC3)cccc2C1=O	.	.	.	.
COCc1cc(C)nc2sc(C(=O)N3CCN(c4ccccc4)CC3)c(N)c12	20µM	.	.	.
COc1ccc(NC(=O)N(C)C[C@H]2Oc3c(NC(=O)c4ccncc4)cccc3C(=O)N([C@H](C)CO)C[C@@H]2C)cc1	.	.	.	.
CC(C)(C)NC(=O)CN(C(=O)Cn1nnc(-c2ccc(Cl)cc2)n1)C1CCN(Cc2ccccc2)CC1	.	?	.	.
